These entries were drawn from the full list.
PostGolgi yeast = growth inhibition of a yeast mutant, post-Golgi transport screen; 98,000 tested, 0.9% active; inhibition, % at 10 µM; post-Golgi transport phenotypic cell assay;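 note: yeast cells grown in 1536-well plates; yeast grown about 18 h at 30C before absorbance read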
CYP2C9 inhib = inhibitors of human CYP2C9. P11712. CYP2C9 Supersomes, luciferin-H conversion, luminescence. inhibition, % at 5 µM. 96,000 tested, 20% active;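 active = blocking of liver enzyme CYP2C9 beyond about 50% at 5 µM, limit read from the data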
Target sequence (P11712 whole entry, looked up): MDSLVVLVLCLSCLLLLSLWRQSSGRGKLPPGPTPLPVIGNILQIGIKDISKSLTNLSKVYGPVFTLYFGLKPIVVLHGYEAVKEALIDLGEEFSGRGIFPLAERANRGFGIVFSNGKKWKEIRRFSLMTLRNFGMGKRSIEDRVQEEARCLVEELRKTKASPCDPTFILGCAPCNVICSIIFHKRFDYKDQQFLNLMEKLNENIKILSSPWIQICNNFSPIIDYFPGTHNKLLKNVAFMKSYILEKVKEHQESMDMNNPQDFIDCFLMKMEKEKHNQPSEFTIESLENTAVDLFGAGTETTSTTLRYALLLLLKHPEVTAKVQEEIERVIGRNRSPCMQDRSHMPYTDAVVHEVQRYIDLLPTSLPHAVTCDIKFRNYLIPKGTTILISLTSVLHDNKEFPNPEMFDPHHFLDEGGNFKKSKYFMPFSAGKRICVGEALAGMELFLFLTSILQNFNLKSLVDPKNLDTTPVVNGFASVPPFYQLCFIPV
PostGolgi ctrl = growth of the yeast control strain, post-Golgi counter-screen | efflux-deficient yeast background strain, growth absorbance A615, 16 h | inhibition, % at 10 µM | 98,000 tested, 5% active
CYP2C19 activ = increases human CYP2C19 enzyme activity. P33261. 96,000 tested, under 10 active. recombinant CYP2C19, luciferin-H EGE luminescence; active compounds read high; 0 = fully inhibited enzyme, 1 = untreated enzyme. activation factor at 5 µM;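 active = activation factor of at least 2 at 5 µM in the primary screen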;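 note: 0 = wells with 2.5 mM tranylcypromine and 1 = vehicle-only wells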
CYP2C19 inh = blocks human cytochrome P450 2C19 | P33261 | CYP2C19 Supersomes, luciferin-H EGE luminescence, 30 min | inhibition, % at 5 µM | 96,000 tested, 21% active | AID 778;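 active = CYP2C19 inhibition above a set limit at 5 µM in the primary screen, cut at about 50% in these data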;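 note: plate controls were negative control wells for no effect and 2.5 mM tranylcypromine positive control for full effect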
CYP2C9 activ = activators of human CYP2C9; recombinant CYP2C9, luciferin-H conversion, luminescence; active compounds read high; factor 1 = untreated enzyme, 0 = blocked; activation factor at 5 µM; 96,000 tested, 1.4% active;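 active = activation factor of 2 or more for CYP2C9 at a 5 µM dose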;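 note: 0 = sulfaphenazole-blocked wells and 1 = vehicle-only wells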
Active calls of the source: *. Cut-off read from the data, not from the text of the source, unless noted: active = inhibition above about 30%; inactive = the rest.

Results for O=C1CCCN1c1cc(Cl)ccc1Cl ?
PostGolgi yeast: -2; CYP2C9 inhib: -48; PostGolgi ctrl: -7; CYP2C19 activ: 1.1; CYP2C19 inh: -15; CYP2C9 activ: 1.5

Results for Cc1ccc(OCCCC(=O)Nc2ccc3c(c2)OCO3)cc1 ?
PostGolgi yeast: -4; CYP2C9 inhib: 15; PostGolgi ctrl: 7; CYP2C19 activ: 1; CYP2C19 inh: 5; CYP2C9 activ: 0.8

What do the screens show for `CC(O)CNCCNCc1c(OCc2ccccc2)ccc2ccccc12` (stereo not given)?
PostGolgi yeast: -2; CYP2C9 inhib: 12; PostGolgi ctrl: -4; CYP2C19 activ: 0.7; CYP2C19 inh: 25; CYP2C9 activ: 0.9

What do the screens show for `CCCN(CCC)C(=O)CC(c1ccc(F)cc1)c1ccco1` (stereo not given)?
PostGolgi yeast: 1; CYP2C9 inhib: 55*; PostGolgi ctrl: 15; CYP2C19 activ: 0.5; CYP2C19 inh: 51*; CYP2C9 activ: 0.4

What do the screens show for `CCOC(=O)Cn1c(Br)nc2c1c(=O)[nH]c(=O)n2C`?
PostGolgi yeast: -2; CYP2C9 inhib: 12; PostGolgi ctrl: 2; CYP2C19 activ: 0.9; CYP2C19 inh: 5; CYP2C9 activ: 0.9

How did O=C(CSCC(=O)Nc1nccs1)Nc1ccccc1 do in these assays?
PostGolgi yeast: 0; CYP2C9 inhib: 19; PostGolgi ctrl: 7; CYP2C19 activ: 0.8; CYP2C19 inh: 24; CYP2C9 activ: 0.8

Results for O=C(Nc1cccc(Cl)c1)Nc1ccccc1C(=O)NCc1ccco1 ?
PostGolgi yeast: -7; CYP2C9 inhib: 58*; PostGolgi ctrl: -1; CYP2C19 activ: 0.9; CYP2C19 inh: 14; CYP2C9 activ: 0.4

Results for CCCc1nc2c(nnn2Cc2ccccc2)c(=O)[nH]1 ?
PostGolgi yeast: 22; CYP2C9 inhib: 0; PostGolgi ctrl: 7; CYP2C19 activ: 0.2; CYP2C19 inh: 78*; CYP2C9 activ: 1

What do the screens show for `Cc1cc(C)c(S(=O)(=O)N2CCN=C2c2ccccc2)cc1C`?
PostGolgi yeast: 1; CYP2C9 inhib: -47; PostGolgi ctrl: 15; CYP2C19 activ: 0.4; CYP2C19 inh: 60*; CYP2C9 activ: 1.5

Results for CC1NC2(C(=O)N(Cc3ccccc3)c3ccccc32)C2C(=O)N(c3ccccc3)C(=O)C12 (stereo not given) ?
PostGolgi yeast: -2; CYP2C9 inhib: 0; PostGolgi ctrl: 5; CYP2C19 activ: 0.8; CYP2C19 inh: 16; CYP2C9 activ: 1

What do the screens show for `Cn1c(=O)oc2cc(S(=O)(=O)NCCC(=O)NCCc3ccc(Cl)cc3)ccc21`?
PostGolgi yeast: 6; CYP2C9 inhib: 22; PostGolgi ctrl: -4; CYP2C19 activ: 0.5; CYP2C19 inh: 50; CYP2C9 activ: 0.8

How did O=C(OCc1c(Cl)cccc1Cl)c1cccnc1 do in these assays?
PostGolgi yeast: 25; CYP2C9 inhib: 22; PostGolgi ctrl: 2; CYP2C19 activ: 0.1; CYP2C19 inh: 86*; CYP2C9 activ: 0.8

How did O=C(NC1CCCC1)c1csc2c1CCCC2 do in these assays?
PostGolgi yeast: -5; CYP2C9 inhib: -22; PostGolgi ctrl: 3; CYP2C19 activ: 1; CYP2C19 inh: 5; CYP2C9 activ: 1.2

How did Cc1ccc(NC(=S)NCc2cccs2)cc1 do in these assays?
PostGolgi yeast: 12; CYP2C9 inhib: 29; PostGolgi ctrl: 6; CYP2C19 activ: 0.4; CYP2C19 inh: 57*; CYP2C9 activ: 0.7

How did O=S(=O)(N1CCCCC1)n1nnc2ccccc21 do in these assays?
PostGolgi yeast: 2; CYP2C9 inhib: -16; PostGolgi ctrl: 12; CYP2C19 activ: 0.2; CYP2C19 inh: 82*; CYP2C9 activ: 1.2

Results for CC(=O)c1c(C)[nH]c2ccccc2c1=O ?
PostGolgi yeast: 0; CYP2C9 inhib: -40; PostGolgi ctrl: 23; CYP2C19 activ: 1.1; CYP2C19 inh: -15; CYP2C9 activ: 1.4

How did Cc1cc(CN2CCOCC2)c(O)c(C2(C)CCCCC2)c1 do in these assays?
PostGolgi yeast: 2; CYP2C9 inhib: 44; PostGolgi ctrl: 15; CYP2C19 activ: 0.6; CYP2C19 inh: 42; CYP2C9 activ: 0.6

Results for COc1ccccc1CNC(=O)c1c(N)n(CCCN2CCOCC2)c2nc3ccccc3nc12 ?
PostGolgi yeast: 12; CYP2C9 inhib: 34; PostGolgi ctrl: 20; CYP2C19 activ: 0.7; CYP2C19 inh: 32; CYP2C9 activ: 0.7

How did O=C(CSc1nnc(-c2ccccn2)n1Cc1ccco1)Nc1ccc2c(c1)OCO2 do in these assays?
PostGolgi yeast: 10; CYP2C9 inhib: 37; PostGolgi ctrl: 23; CYP2C19 activ: 1; CYP2C19 inh: -1; CYP2C9 activ: 0.6

What do the screens show for `c1ccc(N2CCN(c3nc4ccccc4n4cnnc34)CC2)cc1`?
PostGolgi yeast: 6; CYP2C9 inhib: 49; PostGolgi ctrl: 23; CYP2C19 activ: 0.3; CYP2C19 inh: 65*; CYP2C9 activ: 0.5

Results for O=C(CN(C(=O)CNC(=O)c1ccco1)c1ccc(Cl)c(Cl)c1)NC1CCCCC1 ?
PostGolgi yeast: -3; CYP2C9 inhib: 89*; PostGolgi ctrl: 6; CYP2C19 activ: 0.1; CYP2C19 inh: 86*; CYP2C9 activ: 0.1

Results for C[C@H](Nc1ncnc2sc3c(c12)CCC3)C(=O)O ?
PostGolgi yeast: 3; CYP2C9 inhib: 5; PostGolgi ctrl: 19; CYP2C19 activ: 1; CYP2C19 inh: -1; CYP2C9 activ: 0.9

How did COc1ccc(-c2noc(CCCc3ccccc3)n2)cc1OC do in these assays?
PostGolgi yeast: -7; CYP2C9 inhib: 61*; PostGolgi ctrl: 9; CYP2C19 activ: 0.2; CYP2C19 inh: 80*; CYP2C9 activ: 0.4

What do the screens show for `CCOc1ccccc1-c1nc(-c2cccc(Br)c2)no1`?
PostGolgi yeast: -3; CYP2C9 inhib: -74; PostGolgi ctrl: 22; CYP2C19 activ: 1; CYP2C19 inh: 1; CYP2C9 activ: 1.7

What do the screens show for `Cc1nn(C(=O)c2cccs2)c(N)c1-c1ccccc1`?
PostGolgi yeast: 1; CYP2C9 inhib: 21; PostGolgi ctrl: 14; CYP2C19 activ: 0.9; CYP2C19 inh: 7; CYP2C9 activ: 0.8

What do the screens show for `Cc1ccc(C)c(Cc2c(C)nc3c(C(=O)N4CCOCC4)cnn3c2C)c1`?
PostGolgi yeast: -5; CYP2C9 inhib: 6; PostGolgi ctrl: 4; CYP2C19 activ: 0.9; CYP2C19 inh: 11; CYP2C9 activ: 0.9

What do the screens show for `Cn1c(COc2ccccc2)nnc1SCC(=O)c1cccc([N+](=O)[O-])c1`?
PostGolgi yeast: 0; CYP2C9 inhib: 33; PostGolgi ctrl: -1; CYP2C19 activ: 0.9; CYP2C19 inh: 8; CYP2C9 activ: 0.7

What do the screens show for `COc1ccc(CCC(C(O)C(F)(F)F)S(=O)c2ccccc2)cc1` (stereo not given)?
PostGolgi yeast: 26; CYP2C9 inhib: 50*; PostGolgi ctrl: 11; CYP2C19 activ: 0.4; CYP2C19 inh: 60*; CYP2C9 activ: 0.5
